# Rab9 promoter act – activators of Rab9 promoter; Huh7 Rab9 promoter-luciferase reporter, luminescence, 24 h; Potency, µM (highest dose often 9.22 µM), for the others: top-dose activation, negative = inhibition, hits mostly activators; 320,000 tested, 2.8% active; also: % of control where 0% means no effect; nearly all actives have a fitted effect of over 60% in size
#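 Huh7 cells stably carrying a Rab9 promoter-luciferase reporter, 1500 cells per well in OP-MEM I with 10% FBS, treated with compound 24 hours at 37C. Luciferase activity read by luminescence after 10 minutes with Amplite reagent.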
# SMN2 splice up – SMN2 splice variant enhancement; 210,000 tested, 2.8% active; Potency, µM (doses to about 46.1 µM), for the others: at the highest dose activity change, positive = activation, hits mostly activators; AID 1458; HEK293 SMN2-luciferase splicing reporter, luminescence, 30-36 h; also: % of control where 0% means no effect; nearly all actives have a fitted effect of over 55% in size
#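 qHTS luciferase splicing reporter: luminescence rises when SMN2 exon 7 is included in transfected HEK293 cells. Compound exposure lasted 30-36 h at 37C, with 4.5 mM final sodium butyrate as control, followed by a ONE-Glo read.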
# FLuc counter – inhibits or activates purified firefly luciferase, miR-21 counter-screen; P08659; purified FLuc, Km substrates, luminescence inhibition; Potency, µM (doses to about 57.5 µM), for inactives: top-dose activity change, negative = inhibition, hits mostly inhibitors; 360,000 tested, 6.9% active; AID 588342;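 also: plate controls were vehicle for no effect and reference inhibitor for full effect; nearly all actives have a fitted effect of over 55% in size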
# Target sequence (P08659 whole entry, looked up): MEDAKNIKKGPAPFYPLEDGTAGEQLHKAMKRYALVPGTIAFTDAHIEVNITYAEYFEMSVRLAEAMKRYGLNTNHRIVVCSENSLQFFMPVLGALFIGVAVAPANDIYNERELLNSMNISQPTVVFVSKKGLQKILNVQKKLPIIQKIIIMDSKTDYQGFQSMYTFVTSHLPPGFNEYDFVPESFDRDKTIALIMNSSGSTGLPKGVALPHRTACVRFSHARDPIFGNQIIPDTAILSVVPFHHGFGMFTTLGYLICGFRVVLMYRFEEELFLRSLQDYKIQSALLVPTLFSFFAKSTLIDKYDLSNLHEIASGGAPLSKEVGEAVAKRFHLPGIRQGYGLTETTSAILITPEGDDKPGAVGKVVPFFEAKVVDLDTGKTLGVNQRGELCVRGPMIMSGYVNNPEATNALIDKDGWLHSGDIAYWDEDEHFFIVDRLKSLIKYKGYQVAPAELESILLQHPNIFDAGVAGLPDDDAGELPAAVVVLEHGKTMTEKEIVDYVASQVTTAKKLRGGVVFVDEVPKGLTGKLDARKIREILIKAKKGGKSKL
#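 Purified P. pyralis luciferase (10nM final) with 10uM D-luciferin and 10uM ATP (Km levels) in 50mM Tris acetate pH 7.5, 10mM Mg acetate, 0.01% Tween-20, 0.05% BSA; qHTS 6-point titration, ~60 µM downward; luminescence read.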
# NPC1 promoter act – NPC1 promoter activation; Huh7 NPC1 promoter luciferase reporter, 24 h; Potency, µM (highest dose often 9.22 µM), for inactives: at the highest dose activation, most hits filed as activators; 320,000 tested, 2.4% active; also: % of control where 0% means no effect; nearly all actives have a fitted effect of over 60% in size
#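 NPC1 promoter–luciferase Huh7 cells; 24 h compound; luminescence.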
# ELG1 DNA repair – ELG1-dependent DNA repair inhibition; HEK293T ELG1-luciferase reporter, luminescence, 16 h; DNA damage induced by 5-fluorouridine; Potency, µM (top dose mostly 46.1 µM), for inactives: at the top dose activity change, negative = inhibition, most hits filed as inhibitors; 330,000 tested, 2.3% active; also: % is scaled to controls: 0 for no effect and ±100 for the full control effect; nearly all actives have a fitted effect of over 55% in size
#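 Step one: seed 2,000 cells per well. Step two: pin-transfer compound or DMSO alongside 5-fluorouridine. Step three: incubate 16 hr, 37 °C, 5% CO2. Step four: add ONE-Glo, wait 30 min, read luminescence.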
# ELG1 genotox – inducers of genotoxicity in HEK293T ELG1-luciferase cells; 330,000 tested, 1.3% active; HEK293T ELG1-luciferase reporter, luminescence, 16 h; Potency, µM (top dose mostly 46 µM), for inactives: at the highest dose activity change, positive = activation, usual class: activators; also: % of control where 0% means no effect; nearly all actives have a fitted effect of over 60% in size
#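 After overnight (16 hr) compound treatment at 37 °C, ELG1-luciferase HEK293T cells were lysed with ONE-Glo; luminescence quantified 30 min later at room temperature.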
# Active calls of the source: *; ? = inconclusive; / = not tested or not shown; [ ] = dose if it differs, or a comment. An excerpt weighted towards active compounds, which were near 9.2% of everything screened. Calls follow the shape of the dose curve; as a rule, active = well fitted curve in the direction sought with a large enough effect; inconclusive = small, poorly fitted or top-dose-only effect, or another doubt; inactive = no such curve, though single readings can be large; an effect the other way counts as inactive or inconclusive. Potency is read from the fitted curve at half-maximal effect.
SMILES,Rab9 promoter act,SMN2 splice up,FLuc counter,NPC1 promoter act,ELG1 DNA repair,ELG1 genotox
Nc1ccc2nc3c(=O)n(CCc4ccccc4)c(=O)[nH]c3nc2c1,17%,/,-14%,-1%,?,-3%
COc1ccccc1OCCNC(=O)CNC(=O)c1ccc(Cl)c(Cl)c1,-2%,/,0%,0%,8%,-5%
Cc1cc(C(=O)CSc2nnc(N)s2)c(C)n1Cc1cccs1,0.28µM*,-75%,0.85µM*,0.56µM*,?,0.92µM*
O=C(CNC(=O)c1ccc(Br)cc1)N/N=C/c1cccnc1,3%,/,5%,-1%,15%,6%
CCOC(=O)c1cc(NC(=O)c2ccoc2C)cc(C(=O)OCC)c1,-2%,-16%,?,0%,9.2µM*,-11%
CS(=O)(=O)N1CCN(C(=O)c2cc(-c3ccccc3)nc3ccccc23)CC1,-1%,-1%,?,1%,-4%,-1%
COc1ccc(/C=C/C(=O)c2ccc(Cl)cc2)c(OC)c1,2%,-20%,2.1µM*,16%,?,?
Cc1cc(C)nc(SCC(=O)OCC(=O)N(C)c2c(N)n(Cc3ccccc3)c(=O)[nH]c2=O)n1,10%,/,0%,-1%,-5%,1%
Cc1ccc(-c2cc(-c3cccc(F)c3)n[nH]2)c(O)c1,4µM*,14µM*,?,?,?,?
COc1cc2ccccc2cc1C(=O)NC1CCCC1,/,/,/,/,?,10%
Cc1ccc(O)c(-c2cc(-c3ccccc3F)[nH]n2)c1,0%,11µM*,13µM*,-2%,?,11µM*
COc1ccc(Cc2nc(-c3ccc(-n4cccc4)cc3)no2)cc1,-4%,-34%,-8%,0%,17%,2%
O=C(O)c1cccc(-c2nc(-c3ccccc3C(F)(F)F)no2)c1,/,/,0.17µM*,/,/,/
CC(CCc1ccco1)NC(=O)c1cc2c(-c3ccccc3F)nn(C)c2s1 (stereo unspecified),1%,-14%,-4%,0%,16µM*,-9%
CC12CCC(C(=O)NCc3ccccc3)(OC1=O)C2(C)C (stereo unspecified),-2%,14%,3%,13%,4%,0%
COc1nccc(C(F)(F)F)c1C(=O)Nc1ccc(Cl)cc1,2%,/,0%,-4%,2%,-6%
Cc1ccc(-c2nnc(Cc3ccc(Cl)cc3)o2)cc1,28%,21%,17µM*,23%,?,16µM*
CC(=O)NCc1cc(-c2ccc(Cl)cc2)no1,1%,-1%,-7%,-1%,28%,6%
CC(C)(C)c1ccc(C(=O)NNC(=O)Cc2cccc3ccccc23)cc1,1%,17%,15µM*,0%,9%,-22%
Cc1ccccc1-c1ccc(C(=O)Nc2cccc(F)c2)o1,15%,13%,9.5µM*,6%,?,?
O=C(CCSCc1ccccc1)Nc1ccc2c(c1)OCCO2,10%,/,9.5µM*,-2%,?,7%
COc1ccc(NC(=S)NC(NC(=O)c2cccc(Cl)c2)C(Cl)(Cl)Cl)c([N+](=O)[O-])c1 (stereo unspecified),9%,-97%,-1%,0%,16µM*,-5%
CCc1ccc(S(=O)(=O)c2c[nH]c3cc(OC)c(OC)cc3c2=O)cc1,/,8%,3%,/,/,/
C/C=C\C(=O)Nc1cccc(C2=NOC3(C2)C[C@@H](C(N)=O)N(C(=O)c2ccccc2)C3)c1 (stereo partly specified),-11%,/,4%,-2%,10%,0%
Cc1ccc(C)c(C(=O)COC(=O)c2cc(Cl)nc3ccccc23)c1,-3%,-10%,12µM*,1%,?,2%
SMILES,Rab9 promoter act,SMN2 splice up,FLuc counter,NPC1 promoter act,ELG1 DNA repair,ELG1 genotox
COc1ccc(N(CC(=O)NCCC2=CCCCC2)S(=O)(=O)c2ccc(C)cc2)cc1OC,-1%,-4%,2%,1%,15µM*,0%
CC(C)c1ccc(OCC(=O)Nc2cc(-c3nc4ncccc4o3)ccc2Cl)cc1,/,4%,1%,/,/,/
OCC1(Cc2ccc(F)cc2)CCCN(CCCC(F)(F)F)C1 (stereo unspecified),-1%,/,-5%,-2%,3%,-2%
Cc1cc(N/N=C/c2ccc3c(c2)OCO3)nc2ccccc12,2.5µM*,/,2.7µM*,?,?,14%
CN(C)S(=O)(=O)c1ccc(Cl)c(NC(=O)CN2CCCCCC2)c1,-4%,-5%,4%,-1%,-4%,-4%
CCCOc1ccc(-c2nnn(CC(=O)N3CCC(C)CC3)n2)cc1,0%,-35%,17µM*,1%,0%,2%
COc1cc(/C=C2\C(=O)N(c3ccc(NC(C)=O)cc3)N=C2c2ccccc2)ccc1O,-6%,5%,17µM*,-1%,12%,6%
O=C(COc1ccccc1Cl)Nc1ccccc1OCc1cc(=O)n2ccccc2n1,/,/,19µM*,/,/,/
Cc1cc(Nc2ccccc2)nn1C(=O)c1ccc([N+](=O)[O-])cc1,-3%,7%,0%,-2%,-2%,3%
COc1ccc2cc(-c3[nH]ncc3CN3CCCCO3)ccc2c1,?,/,15µM*,18%,?,12%
Cc1ccc(NC(=O)C(=O)NCC2CCCO2)cc1 (stereo unspecified),4µM*,14µM*,?,?,?,?
O=C(Nc1ccc2c(c1)OCO2)c1cc(-c2cccnc2)nc2ccccc12,21%,-5%,?,12%,-11%,-5%
CCC(C)N(CCNC(=O)c1ccc2c(c1)NC(=O)c1ccccc1S2)C1CCCCC1 (stereo unspecified),-14%,/,2%,-7%,?,-1%[9.26 µM]
O=C(O)Cn1cc(/C=C2/NC(=O)N(c3ccc(Cl)cc3)C2=O)c2ccccc21,1%,-3%,?,-2%,-4%,-8%
CCOC(=O)c1cc2c(C)n(-c3ccc(N(C)C)cc3)c(C)c2cc(C(=O)OCC)c1=O,?,-23%,1.7µM*,29%,?,2%

# Compound activity (PubChem)
